Assay results published in PubChem BioAssay (Tox21).
Inconclusive results are not listed. Activity calls are given as the source filed them. Unless noted, calls come from the whole dose curve; as a rule, active = well fitted curve in the direction sought with a large enough effect in the repeat runs; inconclusive = weak or mixed curves; inactive = no such curve, though single readings can be large; an effect the other way counts as inactive or inconclusive.

Assays:
[1] = qHTS assay to identify small molecule agonists or antagonists of the thyroid stimulating hormone receptor (TSHR) signaling pathway - wild type cell line counter screen (AID 1259384; calls by dose curve)
Procedure, shortened: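 Counter screen in untransfected Hek293: compounds (15-point titration, triplicate) plus phosphodiesterase inhibitor Ro20-1724 added after 18 h plating; 30 min RT. Intracellular cAMP via competitive d2/cryptate immunoassay, 1 h incubation.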

[2] = target: Thyrotropin receptor (Homo sapiens) (UniProt P16473); test: qHTS assay to identify small molecule antagonists of the thyroid stimulating hormone receptor (TSHR) signaling pathway (AID 1259385; calls by dose curve; note: nearly all actives have a fitted effect of over 20% in size)
Procedure, shortened: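 Antagonist mode: compound-treated TSHR-expressing HEK293 cells were stimulated with 1.5 ng/mL TSH (final) in presence of Ro20-1724 for 30 min at RT. HTRF cAMP detection after 1 h; each compound tested at 15 concentrations, triplicate.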

[3] = qHTS assay to identify small molecule agonists of the estrogen receptor alpha (ER-alpha) signaling pathway in the presence of an antagonist - cell viability counter screen (AID 1259386);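 note: series mostly up to about 92 µM; cells exposed to compounds for 22 h at 37 °C before the viability read; nearly all actives have a fitted effect of over 30% in size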
Procedure, shortened: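 Read-out: CellTiter-Fluor fluorescence after 1hr reagent incubation, measured in the same wells as the luciferase readout. VM7Luc4E2 cells were exposed to 15 compound concentrations with 10.0nM ICI-182,780 for 22hr at 37C.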

[4] = target: Progesterone receptor (Homo sapiens) (UniProt P06401); test: qHTS assay to identify small molecule antagonists of the progesterone receptor (PR) signaling pathway (AID 1346795; active = well fitted inhibition curve with a large enough effect in the signal ratio in the repeat runs, not every such curve was filed as active; the % refers to the signal ratio)
Procedure, shortened: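 Antagonist mode: compounds tested against 1 nM (final) promegestone stimulation in HEK293T cells expressing PR-UAS-bla reporter, 16 hr at 37C, 5% CO2; beta-lactamase activity detected via B/G FRET substrate after 2 hr at room temperature.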

[5] = qHTS assay to identify small molecule antagonists of the progesterone receptor (PR) signaling pathway - cell viability counter screen (AID 1346798); note: series mostly up to about 92 µM; nearly all actives have a fitted effect of over 50% in size
Procedure, shortened: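 Counter screen for cytotoxicity: viability of PR-UAS-bla HEK293T cells was measured with CellTiter-Glo luminescence following 16 hr compound exposure in the presence of R5020.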

[6] = qHTS assay to identify small molecule agonists of the progesterone receptor (PR) signaling pathway - cell viability counter screen (AID 1346799; calls by dose curve; note: nearly all actives have a fitted effect of over 45% in size)
Procedure, shortened: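 Cells (PR-UAS-bla HEK293T) are plated at 3,000/well in 2% charcoal-stripped FBS medium, rested 6 hr, dosed and incubated 16 hr at 37C. CellTiter-Glo is then added and luminescence measured after 30 min at room temperature.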

[7] = qHTS assay to identify small molecule antagonists of the TGF-beta/Smad signaling pathway - cell viability counter screen (AID 1346824); note: nearly all actives have a fitted effect of over 50% in size
Procedure, shortened: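 Cytotoxicity counter-screen run in the same wells as the beta-lactamase Smad reporter read: CellTiter-Glo luminescence after 30 min at room temperature. HEK 293T SBE-bla cells had 5 hr compound exposure at 37 C with TGF-beta1 (0.25 ng/mL stock).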

[8] = qHTS assay to identify small molecule agonists of the TGF-beta/Smad signaling pathway - cell viability counter screen (AID 1346829); note: top concentration of the series differs between compounds; nearly all actives have a fitted effect of over 45% in size
Procedure, shortened: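 Cytotoxicity counter screen: CellTiter-Glo luminescence (30 min, room temperature) measured in the SBE-bla HEK 293T reporter wells after 5 hr compound treatment at 37 C and the 2 hr substrate step.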

[9] = qHTS assay to identify small molecule agonists of the TGF-beta/Smad signaling pathway (AID 1346859; active = well fitted activation curve with a large enough effect in the signal ratio in the repeat runs, not every such curve was filed as active; the % refers to the signal ratio; note: series mostly up to about 77 µM)
Procedure, shortened: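 Reporter line: HEK 293T with stably integrated SBE-controlled beta-lactamase. Compound exposure lasts 5 hr at 37 C and 5% CO2; substrate loading follows for 2 hr at room temperature, with emission read at 460 and 530 nm.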

[10] = target: Thyrotropin-releasing hormone receptor (Homo sapiens) (UniProt P34981); test: qHTS assay to identify small molecule antagonists of the thyrotropin-releasing hormone receptor (TRHR) signaling pathway (AID 1346877; active = well fitted inhibition curve with a large enough effect in the repeat runs, not every such curve was filed as active; note: series mostly up to about 51 µM)
Procedure, shortened: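 HEK293/TRHR cells, 18 h, 37 °C; Ca2+ dye 2 h; cpd 5 min RT; TRH 1 nM final; fluorescence read 3 min, 1 s intervals; 15 concs, triplicate.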

[11] = target: Thyrotropin-releasing hormone receptor (Homo sapiens) (UniProt P34981); test: qHTS assay to identify small molecule agonists of the thyrotropin-releasing hormone receptor (TRHR) signaling pathway (AID 1346891; calls by dose curve;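 note: HEK293 cells expressing TRHR with calcium dye readout; series mostly up to about 58 µM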)
Procedure, shortened: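 Cells: TRHR-Hek293, seeded and incubated 18 h. Dye loading: 2 h at 37 °C. Compound added from DMSO stock by pin tool. Read-out: kinetic calcium fluorescence over 3 min.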

[12] = Human pregnane X receptor (PXR) small molecule agonists, qHTS cell viability counter screen (AID 1346977); note: nearly all actives have a fitted effect of over 50% in size
Procedure, shortened: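 Cytotoxicity counter screen run in the same wells as the PXR luciferase assay, using PXR-Luc HepG2 cells in charcoal-stripped serum medium. Viability: CellTiter-Fluor fluorescence after 24hr compound treatment.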

[13] = Caspase-3/7 induction in HepG2 cells by small molecules, qHTS assay (AID 1346978); note: nearly all actives have a fitted effect of over 15% in size
Procedure, shortened: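 Caspase-3/7 induction was measured by Caspase-Glo 3/7 luminescence (30 min, room temperature) after a 17 hr compound exposure of wild-type HepG2 cells seeded at 2,000 per well and pre-incubated 5 hr.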

[14] = Caspase-3/7 induction in CHO-K1 cells by small molecules, qHTS cell viability counter screen (AID 1346979); note: nearly all actives have a fitted effect of over 35% in size
Procedure, shortened: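 Cytotoxicity counter screen run in parallel with the caspase-3/7 assay: CHO-K1 cells, 16hr compound treatment at 37C, then CellTiter-Fluor for 1hr before fluorescence reading.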

[15] = Caspase-3/7 induction in CHO-K1 cells by small molecules, qHTS assay (AID 1346980); note: nearly all actives have a fitted effect of over 15% in size
Procedure, shortened: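 Luminescent Caspase-Glo 3/7 read (30min, room temperature) quantified apoptosis induction. Cells were wild-type CHO-K1, treated with compound for 17hr at 37 C and 5% CO2.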

[16] = Caspase-3/7 induction in HepG2 cells by small molecules, qHTS cell viability counter screen (AID 1346981); note: series mostly up to about 92 µM; nearly all actives have a fitted effect of over 30% in size
Procedure, shortened: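 Fluorescence read-out of live-cell protease activity (CellTiter-Fluor) after 1 hr with reagent. This was measured in the same wells as the caspase-3/7 luminescence, on HepG2 cells exposed to DMSO-dissolved compounds for 16 hr at 37 C.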

[17] = target: Nuclear receptor subfamily 1 group I member 2 (Homo sapiens) (UniProt O75469); test: Human pregnane X receptor (PXR) small molecule agonists, qHTS assay (AID 1346982); note: nearly all actives have a fitted effect of over 35% in size
Procedure, shortened: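 HepG2 PXR-Luc reporter line, 5% charcoal-stripped FBS; 5 hr pre-incubation, compound (DMSO) 24 hr at 37 C/5% CO2; ONE-Glo 30 min RT; luminescence read-out.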

[18] = target: Progesterone receptor (Homo sapiens) (UniProt P06401); test: qHTS assay to identify small molecule agonists of the progesterone receptor (PR) signaling pathway (AID 1346784; calls by dose curve; note: nearly all actives have a fitted effect of over 30% in size)
Procedure, shortened: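 Cells (PR-UAS-bla HEK 293T, GripTite) were plated in assay medium containing 2% charcoal-stripped FBS and incubated 6 hr. Test compounds in DMSO were added for 16 hr at 37C. FRET substrate was then loaded for 2 hr at room temperature before fluorescence reading.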

[19] = target: Nuclear receptor subfamily 1 group I member 2 (Rattus norvegicus) (UniProt Q9R1A7); test: Rat pregnane X receptor (rPXR) activation by small molecules, qHTS assay (AID 1346983); settings: rPXR luciferase reporter cells, One-Glo luminescence, 24 h; max activation: stronger effect = higher value; note: nearly all actives have a fitted effect of over 20% in size
Procedure, shortened: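 Luminescent readout (One-Glo luciferase, 30 min room temperature) followed 24 hr compound treatment at 37 C of rPXR cells plated 2,000 per well and preincubated 5hr; qHTS format with compounds delivered in DMSO.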
% is set by controls: 0 for no effect and ±100 for the full control effect.

Nuclear receptor subfamily 1 group I member 2 (Homo sapiens), sequence (O75469 whole entry, looked up): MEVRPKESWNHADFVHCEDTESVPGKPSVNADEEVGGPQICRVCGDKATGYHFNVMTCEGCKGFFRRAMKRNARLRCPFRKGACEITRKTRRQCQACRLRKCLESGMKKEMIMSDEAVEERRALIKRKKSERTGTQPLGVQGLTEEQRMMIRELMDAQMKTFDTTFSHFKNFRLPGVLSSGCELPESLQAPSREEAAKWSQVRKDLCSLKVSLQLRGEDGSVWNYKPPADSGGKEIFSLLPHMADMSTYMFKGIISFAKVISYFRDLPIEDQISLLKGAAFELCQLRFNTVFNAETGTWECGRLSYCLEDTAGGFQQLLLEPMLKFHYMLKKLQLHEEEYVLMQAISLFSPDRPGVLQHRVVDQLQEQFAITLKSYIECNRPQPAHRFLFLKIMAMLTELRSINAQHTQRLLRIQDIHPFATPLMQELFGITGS
Progesterone receptor (Homo sapiens), sequence (P06401 whole entry, looked up): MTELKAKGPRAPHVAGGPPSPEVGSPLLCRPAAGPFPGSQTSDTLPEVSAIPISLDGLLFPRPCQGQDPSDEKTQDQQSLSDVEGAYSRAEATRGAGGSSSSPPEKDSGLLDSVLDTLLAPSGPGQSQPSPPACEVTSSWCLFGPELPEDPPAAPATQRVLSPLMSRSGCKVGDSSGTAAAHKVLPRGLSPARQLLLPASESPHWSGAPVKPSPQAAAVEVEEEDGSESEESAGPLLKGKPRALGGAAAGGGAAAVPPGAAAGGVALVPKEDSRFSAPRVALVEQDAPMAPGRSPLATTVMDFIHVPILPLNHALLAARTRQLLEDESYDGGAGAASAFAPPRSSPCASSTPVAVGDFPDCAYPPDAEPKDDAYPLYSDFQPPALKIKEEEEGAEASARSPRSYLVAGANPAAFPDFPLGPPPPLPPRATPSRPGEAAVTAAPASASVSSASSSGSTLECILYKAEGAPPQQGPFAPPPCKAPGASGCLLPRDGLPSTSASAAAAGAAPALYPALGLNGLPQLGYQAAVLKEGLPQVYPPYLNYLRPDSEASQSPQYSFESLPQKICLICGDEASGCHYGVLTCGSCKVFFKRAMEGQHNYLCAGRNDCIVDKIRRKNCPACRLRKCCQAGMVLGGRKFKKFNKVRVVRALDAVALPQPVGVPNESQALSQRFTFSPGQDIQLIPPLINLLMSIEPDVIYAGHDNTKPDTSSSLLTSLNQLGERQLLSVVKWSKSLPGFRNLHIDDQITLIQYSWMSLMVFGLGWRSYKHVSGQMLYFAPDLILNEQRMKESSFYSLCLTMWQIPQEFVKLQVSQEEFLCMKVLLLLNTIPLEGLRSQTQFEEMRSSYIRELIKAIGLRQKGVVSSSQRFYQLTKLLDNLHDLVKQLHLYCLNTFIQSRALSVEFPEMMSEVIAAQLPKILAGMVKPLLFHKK
Thyrotropin receptor (Homo sapiens), sequence (P16473 whole entry, looked up): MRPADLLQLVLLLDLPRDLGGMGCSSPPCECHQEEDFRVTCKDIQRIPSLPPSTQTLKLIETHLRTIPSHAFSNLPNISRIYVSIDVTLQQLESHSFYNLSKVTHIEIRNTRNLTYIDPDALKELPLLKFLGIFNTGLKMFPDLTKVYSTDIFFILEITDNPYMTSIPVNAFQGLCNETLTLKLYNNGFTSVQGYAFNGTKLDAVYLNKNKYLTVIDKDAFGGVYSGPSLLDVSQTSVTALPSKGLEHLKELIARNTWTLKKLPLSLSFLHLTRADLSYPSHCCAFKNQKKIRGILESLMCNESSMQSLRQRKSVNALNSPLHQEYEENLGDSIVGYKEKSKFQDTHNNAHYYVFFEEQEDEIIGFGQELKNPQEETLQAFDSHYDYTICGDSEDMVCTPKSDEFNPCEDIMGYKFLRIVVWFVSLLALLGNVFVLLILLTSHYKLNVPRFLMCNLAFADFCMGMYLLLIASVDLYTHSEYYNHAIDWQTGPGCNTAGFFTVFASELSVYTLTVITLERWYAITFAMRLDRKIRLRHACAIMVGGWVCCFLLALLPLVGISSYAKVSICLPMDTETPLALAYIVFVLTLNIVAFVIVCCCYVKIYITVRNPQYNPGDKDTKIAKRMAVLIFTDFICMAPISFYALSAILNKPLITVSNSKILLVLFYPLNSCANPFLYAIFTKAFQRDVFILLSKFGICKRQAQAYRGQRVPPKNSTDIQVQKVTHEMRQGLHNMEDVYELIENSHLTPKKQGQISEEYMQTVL
Thyrotropin-releasing hormone receptor (Homo sapiens), sequence (P34981 whole entry, looked up): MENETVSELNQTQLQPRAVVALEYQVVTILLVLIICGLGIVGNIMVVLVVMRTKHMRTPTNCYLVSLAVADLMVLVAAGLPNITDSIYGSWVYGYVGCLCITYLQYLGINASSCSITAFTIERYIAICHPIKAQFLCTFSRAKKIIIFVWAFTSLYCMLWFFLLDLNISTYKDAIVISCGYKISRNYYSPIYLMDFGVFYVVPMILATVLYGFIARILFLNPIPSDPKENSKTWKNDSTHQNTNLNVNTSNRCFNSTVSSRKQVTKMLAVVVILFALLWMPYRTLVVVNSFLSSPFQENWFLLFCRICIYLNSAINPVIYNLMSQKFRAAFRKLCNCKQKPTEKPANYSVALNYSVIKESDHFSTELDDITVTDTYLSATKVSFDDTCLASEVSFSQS
Nuclear receptor subfamily 1 group I member 2 (Rattus norvegicus), sequence (Q9R1A7 whole entry, looked up): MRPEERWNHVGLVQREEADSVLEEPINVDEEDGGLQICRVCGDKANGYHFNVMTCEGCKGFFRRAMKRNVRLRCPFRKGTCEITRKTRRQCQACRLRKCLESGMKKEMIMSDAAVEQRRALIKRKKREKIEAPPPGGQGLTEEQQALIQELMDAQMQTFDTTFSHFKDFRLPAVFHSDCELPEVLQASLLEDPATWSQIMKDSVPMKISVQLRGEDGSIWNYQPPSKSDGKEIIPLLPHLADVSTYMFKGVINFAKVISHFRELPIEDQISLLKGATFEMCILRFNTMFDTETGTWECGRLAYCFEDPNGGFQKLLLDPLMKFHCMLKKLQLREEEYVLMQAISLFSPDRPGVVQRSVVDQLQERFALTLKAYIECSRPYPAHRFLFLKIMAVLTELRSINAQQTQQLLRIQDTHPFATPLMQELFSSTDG

CCCCCCCOC(C)=O
inactive: outcome [1] | outcome [2] | outcome [3] | Potency [4] | outcome [5] | Potency [6] | outcome [7] | outcome [8] | outcome [9] | outcome [10] | Potency [11] | outcome [12] | outcome [13] | Potency [14] | outcome [15] | outcome [16] | Potency [17]

CCN(CC)CC(=O)Oc1ccc(NC(C)=O)cc1
inactive: outcome [1] | outcome [3] | Potency [18] | Potency [4] | outcome [5] | Potency [6] | outcome [7] | outcome [8] | outcome [9] | outcome [10] | Potency [11] | outcome [12] | outcome [13] | Potency [14] | outcome [15] | outcome [16] | Potency [17]

CC(C)OCCO
inactive: outcome [1] | outcome [2] | outcome [3] | Potency [4] | outcome [5] | outcome [7] | outcome [8] | outcome [9] | outcome [12] | outcome [13] | Potency [14] | outcome [15] | outcome [16] | Potency [17]

CC(C)(O)c1ccc(C(C)(C)O)cc1
inactive: outcome [1] | outcome [2] | outcome [3] | Potency [18] | outcome [5] | Potency [6] | outcome [7] | outcome [8] | outcome [9] | outcome [12] | outcome [13] | Potency [14] | outcome [15] | outcome [16] | Potency [17]

CCCCCC(=O)CC
inactive: outcome [1] | outcome [2] | outcome [3] | outcome [5] | outcome [7] | outcome [8] | outcome [9] | outcome [10] | Potency [11] | outcome [12] | outcome [13] | Potency [14] | outcome [15] | outcome [16] | Potency [17]

CC(C)(C)C(=O)NCCCC(=O)O
inactive: outcome [1] | outcome [2] | outcome [3] | Potency [6] | outcome [7] | outcome [8] | outcome [9] | outcome [10] | outcome [12] | outcome [13] | Potency [14] | outcome [16] | Potency [17] | max activation [19] -1.4%

C=CCON/C(CCC)=C1\C(=O)CC(C)(C)C(C(=O)OC)=C1O
inactive: outcome [1] | outcome [2] | outcome [3] | Potency [18] | Potency [4] | Potency [6] | outcome [8] | outcome [9] | outcome [10] | Potency [11] | outcome [12] | outcome [13] | Potency [14] | outcome [15] | outcome [16] | Potency [17]

O=C(O)CCCCCCCCCC(=O)O
inactive: outcome [1] | outcome [3] | Potency [18] | Potency [4] | outcome [5] | Potency [6] | outcome [7] | outcome [8] | outcome [9] | outcome [10] | Potency [11] | outcome [12] | outcome [13] | Potency [14] | outcome [15] | outcome [16] | Potency [17]

N=C(N)N1CCc2ccccc2C1
inactive: cAMP activity change [1] 4.39% [at 8.39 µM] | activity change, negative = inhibition [2] 0.0098% [at 8.39 µM] | activity change, negative = cytotoxicity [3] -0.402% [at 8.39 µM] | activity change, negative = inhibition [4] 5.13% [at 8.39 µM] | activity change, negative = cytotoxicity [5] 3.01% [at 8.39 µM] | activity change, negative = cytotoxicity [6] 0.346% [at 8.39 µM] | activation [9] -1.64% [at 6.97 µM] | activity, negative = inhibition [10] 4% [at 4.65 µM] | activity change, negative = cytotoxicity [12] 4.15% [at 8.39 µM] | caspase activation [13] -1.31% [at 8.39 µM] | activity change, negative = cytotoxicity [14] 6.67% [at 8.39 µM] | caspase-3/7 activation [15] -0.384% [at 8.39 µM] | activity change, negative = cytotoxicity [16] 3.77% [at 8.39 µM] | activation [17] -6.7% [at 8.39 µM] | max activation [19] -0.056%
